From PubChem BioAssay
ROMK primary = modulates human ROMK potassium channel activity; P48048; Tet-inducible ROMK, thallium flux fluorescence; actives lie on both sides; B-score at 10 µM; 130,000 tested, 2% active; AID 1918;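 active = signal ratio slope over the read window, or its plate-corrected B-score, at least 3 SD from the plate mean, either direction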;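 also: B-score of the F/F0 ratio slope over 7 to 12 s after thallium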
Cl transport mod = modulates chloride dependent transport by human KCC2; B-score of Tl+ flux slope (higher = more flux/activation; lower = inhibition) at 10 µM; 190,000 tested, 2.2% active; KCC2 cells, thallium flux FluoZin-2 fluorescence; Q9H2X9;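 active = thallium flux slope and its plate-corrected score both differing from the plate sample mean at a set confidence after two filtering rounds, in either direction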;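 also: slope of fluorescence scaled to starting intensity during 10 to 20 s after thallium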
L major viab = reduces viability of Leishmania major promastigotes; resazurin fluorescence viability; inhibition, % at 10 µM; 200,000 tested, 9% active; AID 1063; in the data active = inhibition above about 50%;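 also: promastigotes grown with compound for 44 hours at 28 °C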
WT yeast gro inh = growth inhibition of WT yeast, mitochondrial fusion screen; AID 1362; inhibition, % at 10 µM; mitochondrial fusion phenotypic screen, WT strain; 190,000 tested, 2.1% active; in the data active = inhibition above about 58%; tested in S. cerevisiae
m-calpain inh = blocks pig calpain II enzyme activity | 220,000 tested, 0.37% active | inhibition, % at 16 µM | purified calpain II, fluorogenic peptide substrate, 30 min;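 active = inhibition above about 50%, limit read from the data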
Numbers stand for hits; . = inactive; / = no result given. The list is not random: actives were taken first. Their share in the collection is about 12%.

SMILES	ROMK primary	Cl transport mod	L major viab	WT yeast gro inh	m-calpain inh
Cc1cc(C)c(-c2csc(NC(=O)c3n[nH]c(=O)c4ccccc34)n2)c(C)c1	/	.	.	.	.
O=C(C1CC1)N1CCN(S(=O)(=O)c2ccc3c(c2)OCCO3)CC1	.	/	.	.	.
COc1ccc2cc3cc(C(=O)NCCN4CCN(c5ccccc5F)CC4)oc3nc2c1	/	/	.	.	.
CCOc1ccc(NS(=O)(=O)c2ccc(OCC)c3ncccc23)cc1	/	.	.	.	.
C/C(=N\O)c1ccc2c3c([nH]c2c1)CCCC3	/	/	.	74	/
Nc1nc(-c2cccnc2)nc(N2CCCCC2)n1	.	.	.	.	.
Cc1cccc(OCCOCCN2CCOCC2)c1C	/	/	88	.	.
O=C(CN1CCC(n2nnc3ccccc32)CC1)Nc1ccc2c(c1)CCC2	.	.	.	.	.
COc1ccccc1CNc1cc(C)ccc1C	.	.	.	.	.
COc1ccc(CN(C#N)c2nc(SC)nc(N(C)C)n2)cc1	.	/	.	.	.
CN(C)CCCOc1ccc2c(c1)Sc1ccccc1CC2=O	.	.	100	.	.
C=CCn1ccc(=NC=C(C#N)C#N)c2ccccc21	.	.	/	/	.
CCOC(=O)c1nc(-c2ccc(OC)c(OC)c2)cnc1C#N	.	/	.	.	.
Cc1cc(C)n(-c2nc3ccccc3c(=O)n2OCC(=O)N(C)C)n1	/	.	.	.	.
Cc1ccc(NC(NC(=O)c2cccs2)C(Cl)(Cl)Cl)cc1 (stereo not given)	/	/	71.4	.	.
OC(COc1ccc(CNCc2cccnc2)cc1)CN1CCc2ccccc2C1 (stereo not given)	.	/	89.5	.	.
COC(=O)c1ccc(-c2ccco2)n1Cc1cccc(C)c1	.	.	.	64	.
O=C(Nc1cc(C(F)(F)F)ccc1N1CCOCC1)c1ccc(Cl)nc1	.	.	100.0	.	.
COc1cccc(N2C(=O)C(c3ccccc3)=C(c3nc4ccccc4s3)C2NC(C)=O)c1 (stereo not given)	/	.	.	70	.
Cc1ccc(Nc2nnc(SCC(=O)NC(Cc3c[nH]c4ccccc34)C(=O)O)s2)cc1 (stereo not given)	.	.	.	.	.
OC1CCCN(Cc2ccccc2)C1 (stereo not given)	/	.	.	.	.
COc1ccccc1NC(=S)NNC(=S)Nc1ccc(OC(F)F)cc1	/	.	.	.	.
CCc1ccc(N(C(C)=O)c2nc(CCl)cs2)cc1	.	.	.	.	.
Cc1ccc(C(=O)Nc2cccc([N+](=O)[O-])c2)cc1S(=O)(=O)Nc1ccc(NC(=O)c2ccccc2)cc1	/	.	62	.	.
CCOc1ccc(CN2CCN(Cc3cn(CC)nc3C)CC2CCO)cc1 (stereo not given)	.	.	.	.	.
SMILES	ROMK primary	Cl transport mod	L major viab	WT yeast gro inh	m-calpain inh
COc1ccc(OCCNC2CCCC2)cc1	/	.	61.4	.	.
FC(F)(F)c1ccccc1NC(=S)NN=C1CCCCCC1	.	/	.	.	.
CCN(c1ccccc1)S(=O)(=O)c1ccc(OC)c(NC(=O)CNCC(C)O)c1 (stereo not given)	.	.	63.8	.	.
O=[N+]([O-])c1ccc(OCC(O)CNCCNc2nccc(C(F)(F)F)n2)cc1 (stereo not given)	/	.	/	/	.
COc1ccccc1NC(=S)N1CCn2cccc2C1c1cccnc1 (stereo not given)	.	.	77.6	.	.
CCCn1c(N2CCN(Cc3ccc(Cl)cc3)CC2)nc2ccccc21	.	.	55	.	.
COc1ccc(-c2nc3ccccc3n2Cc2ccc(C)cc2)cc1	.	.	82	.	.
Cc1ccc(S(=O)(=O)CC(c2ccccc2)N2CCCCC2)cc1 (stereo not given)	.	.	.	.	.
CC(C)(CO)C(O)C(=O)NCCC#N (stereo not given)	.	.	.	.	.
Cc1ccc(-c2nnc(SCC(=O)NC3CCS(=O)(=O)C3)nc2-c2ccc(C)cc2)cc1 (stereo not given)	.	.	78	.	.
S=C(Nc1ccc(Oc2ccccc2)cc1)NC1CCCCCC1	/	.	.	69	.
Cc1ccc(NC(=O)c2ccc(CNc3c(N4CCC(C)CC4)c(=O)c3=O)cc2)cc1	.	.	/	/	.
COc1cc(Br)cc(/C=N/NC(=O)Cc2ccc(C(F)(F)F)cc2[N+](=O)[O-])c1O	/	.	72.5	.	.
Cc1cc(C)c(N2C(=O)C3C4CC(=O)C(c5ccccc54)C3C2=O)c(C)c1 (stereo not given)	/	.	/	/	.
C=CCNC(=O)c1ccccc1NC(=O)Cc1ccccc1[N+](=O)[O-]	/	.	.	.	.
CCOC(=O)C(C)(C)n1nnc(-c2ccc([N+](=O)[O-])cc2)n1	.	.	.	.	.
O=c1[nH]c(/C=C/c2ccccc2OC(F)F)nc2c1cnn2-c1ccccc1	.	.	62.2	.	.
O=C1Cc2ccccc2Sc2c(OCCN3CCCCC3)cccc21	/	.	100	.	.
c1ccc(SCCCCNC2CCCC2)cc1	/	.	86.5	.	.
COc1ccccc1CNC(=S)Nc1cc(C)ccc1C	.	.	.	66	.
O=C(O)C1CCN(C(=O)CCc2ccccc2)CC1	/	.	/	/	.
Cc1cc(Oc2cnn(C(C)(C)C)c(=O)c2Cl)cc(C(C)C)c1	/	/	.	67	.
O=c1[nH]c2ccccc2nc1N1CCOCC1	/	.	.	.	.
CC(Nc1cc(N2CCCC2)ccc1[N+](=O)[O-])c1ccccc1 (stereo not given)	/	.	.	.	.
Cc1nc(NC(=O)CSc2ccccc2N)sc1C	/	.	.	.	.
SMILES	ROMK primary	Cl transport mod	L major viab	WT yeast gro inh	m-calpain inh
O=C(c1cnc(-c2ccccc2)s1)c1ccc(Cl)cc1Cl	/	.	.	64	.
CN(C(=O)Cc1c[nH]c2ccccc12)C(C(=O)Nc1ccc2c(c1)OCO2)c1ccccc1 (stereo not given)	.	.	61	.	.
COc1ccc(-c2n[nH]c(=S)n2-c2ccc3c(c2)OCCO3)cc1OC	.	.	88	.	.
CC(Oc1ccc([N+](=O)[O-])cc1Cl)C(=O)Nc1ccc(C(N)=O)cc1 (stereo not given)	.	.	.	.	.
COc1ccc(NS(=O)(=O)c2ccc(S(=O)(=O)N3CCCC3)cc2)cc1	.	.	52	.	.
COc1ccc(CNC(=O)Cn2nc(-c3ccc4c(c3)OCCO4)ccc2=O)cc1	.	.	.	.	.
Fc1ccc(N2CCN(c3nc(CN4CCOCC4)nc4scc(-c5ccccc5)c34)CC2)cc1	.	.	67	78	.
Cc1nn2c(CN(C(=O)COc3ccccc3)c3ccccc3)nnc2c2ccccc12	/	.	81	.	.
CCCN(CCC)CC(O)CN(c1ccccc1)S(=O)(=O)c1ccc(C)cc1 (stereo not given)	.	.	97	.	.
CC(C)C(c1nnnn1C(C)(C)C)N1CCC(Cc2ccccc2)CC1 (stereo not given)	.	.	.	73	.
CCNC(=O)c1cc(Cl)ccc1OC	/	.	56	.	.
COc1cc2cc(/C=C/C(=O)c3ccco3)c(Cl)nc2cc1OC	/	.	76	.	.
